Assay results: PubChem BioAssay AID588342 (National Center for Advancing Translational Sciences (NCATS), 2011)
The campaign covered roughly 360,000 compounds. About 25,000 (6.9%) were called active. Inconclusive results (about 9%) are left out. Calls follow the shape of the dose curve; as a rule, active = well fitted inhibition curve with a large enough effect; inconclusive = small, poorly fitted or top-dose-only effect; inactive = flat fitted curve, though single readings scatter. For the sample, actives were picked, then their nearest neighbours and some compounds at random.

target: Luciferin 4-monooxygenase (Photinus pyralis) (UniProt P08659); experiment: qHTS profiling assay for firefly luciferase inhibitor/activator using purifed enzyme and Km concentrations of substrates (counterscreen for miR-21 project); conditions: purified FLuc, luminescence inhibition; series mostly up to 57.5 µM; activity change, negative = inhibition: at the top concentration; also: nearly all actives have a fitted effect of over 55% in size;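 as to activity change, negative = inhibition: plate controls were vehicle for no effect and reference inhibitor for full effect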
Sequence (P08659 whole entry, looked up): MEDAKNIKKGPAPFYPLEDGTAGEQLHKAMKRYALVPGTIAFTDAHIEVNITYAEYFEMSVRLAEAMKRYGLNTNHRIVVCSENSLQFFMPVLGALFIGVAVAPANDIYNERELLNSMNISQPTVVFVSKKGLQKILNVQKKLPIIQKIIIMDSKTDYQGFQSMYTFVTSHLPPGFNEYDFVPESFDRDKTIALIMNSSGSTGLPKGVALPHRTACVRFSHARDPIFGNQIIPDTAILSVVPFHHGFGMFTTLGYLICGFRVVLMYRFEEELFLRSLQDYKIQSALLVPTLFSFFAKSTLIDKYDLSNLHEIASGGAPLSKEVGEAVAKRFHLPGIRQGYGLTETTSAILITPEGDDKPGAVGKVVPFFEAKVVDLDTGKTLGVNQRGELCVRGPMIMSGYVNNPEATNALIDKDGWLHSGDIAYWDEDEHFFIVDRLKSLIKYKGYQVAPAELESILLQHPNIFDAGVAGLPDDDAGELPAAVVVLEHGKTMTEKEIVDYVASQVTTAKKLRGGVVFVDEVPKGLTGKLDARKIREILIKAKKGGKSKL
From the text: MLPCN Grant: 1 R21 NS059478-01 (miR-21 grant) Assay Provider: NCGC NCGC Assay Overview: Firefly (Photinus pyralis) luciferase is one of the most commonly used transcriptional reporters for a number of reasons. It is considered one of the more dynamically responsive reporters -that is, responsive to changes in reporter transcription - as it requires no post-translational modifications and is enzymatically active directly after protein synthesis (Wood, 1998). Additionally, the half-life of the luciferase protein is short relative to other reporter-gene products (Wood, 1995). Whereas reporters with long half-lives potentially allow for increased signal due to accumulation of reporter-gene product, once accumulated in the cell, dynamic changes in reporter-gene expression may be difficult to detect(Fan and Wood, 2007; Almond et al., 2004). It has been shown that wild-type P. pyralis luciferase has a half-life of approximately […] hours in mammalian cells (Thompson et al., 1991). Firefly luciferase reporter-gene assays are also generally considered one of the most sensitive assay types (Wood, 1995; Wood, 1998). Although light produced in a bioluminescence reaction is of lower intensity than that produced during fluorescence emission, this is offset by little to no background light inherent to luminescent assays. Thus the luciferase reporter can be expressed at much lower levels than fluorescent proteins while still providing robust signal. # However, it was initially observed, in 1991, by Thompson et al., that compounds that resemble the substrates of firefly luciferase (FLuc) can act as competitive inhibitors of the enzyme, and that these compounds, upon interaction with luciferase in the cell, can actually stabilize the protein and increase its half-life. Accumulated intracellular FLuc protein can be measured as an increase in luminescence signal, upon addition of detection reagents (which contain high concentrations of FLuc substrates) commonly used in high-throughput screening. In cell-based reporter gene assays that use FLuc as the reporter gene to quantitate the potential influence of a given compound against the target biology, this apparent increase in luminescence can mistakenly be interpreted as identification of a compound that is active against the target of interest. This is the case for the miR-21 FLuc reporter gene assay used to identify inhibitors of the miR-21 pathway (PubChem AID 2289) - compounds of interest will inhibit miR-21 biogenesis/expression or activity, and are identified by causing an increase in luminescence, due to increased FLuc translation. However, FLuc inhibitory compounds that stabilize the FLuc protein will give an identical read-out, making it difficult to distinguish compounds that are active against the target from those active against FLuc. Previous profiling work to determine the prevalence of compounds that affect FLuc enzymatic activity (PubChem AID 411) identified that ~3% of the MLSMR library (then at ~72K) inhibited FLuc. […] Since the MLSMR had grown to ~350K compounds, and since it was expected that a significant percentage of compounds found active in the miR-21 FLuc assay would be FLuc inhibitors, the library was screened for activity against FLuc using a biochemical assay of purified FLuc and KM concentrations of FLuc substrates (D-luciferin and ATP).
NCGC Assay Protocol Summary: Reagents: 50mM Tris acetate, pH 7.5; 10mM Mg acetate; 10uM D-luciferin (Sigma #L9504); 10uM ATP; 0.01% Tween-20; 0.05% BSA; 10nM P. pyralis luciferase (Sigma #L9506) Control compounds used were two known firefly luciferase inhibitors (compounds (2) and (5) in Auld et al., 2010), and DMSO. […]

SMILES	activity change, negative = inhibition	Potency
O=C(COC(=O)c1ncc(Cl)c(Cl)c1Cl)NCc1ccccc1	0.856% (inactive)	
CCOC(=O)c1cc(-c2ccccc2)n(-c2cccc(C(=O)Nc3cc(OC)cc(OC)c3)c2)c1C	-7.06% (inactive)	
CC(C)NC(=O)C1CCC(Cn2c(=O)c3sccc3n(Cc3ccc(F)cc3)c2=O)CC1 (configuration not stated)	-0.0077% (inactive)	
CN1C(=O)/C(=C/c2ccc(C(=O)NC3CCCC3)cc2)Oc2ccccc21	-12.8% (inactive)	
CCn1c(=O)c(=O)[nH]c2c(=O)oc3ccc(S(=O)(=O)Nc4ccc(OC)cc4)cc3c21	1.02% (inactive)	
O=C(Nc1ccc(OCC(=O)N2CCOCC2)cc1)c1cc(F)c(F)cc1Cl		9.53 µM (active)
NS(=O)(=O)c1ccc2nc(NC(=O)CS(=O)(=O)c3ccc(F)cc3)sc2c1	-8.95% (inactive)	
CCOC(=O)c1ccccc1NC(=O)c1nn(-c2ccc(OC)c(Cl)c2)c(=O)c2c1c1ccccc1n2C	-1.01% (inactive)	
O=C(Nc1ccccc1-c1ccccc1)c1cccs1	5.07% (inactive)	
CCCNC(=O)C(CC)n1nc(CC)n2c(cc3oc(C)cc32)c1=O (configuration not stated)	-5.44% (inactive)	
Cc1cc(C)n2nc(C(=O)OCC(=O)N(C)CC(=O)Nc3ccc(F)cc3)nc2n1	4.22% (inactive)	
COc1cc(N=Cc2c(O)c3ccccc3oc2=O)c(OC)cc1Cl	0.283% (inactive)	
CCN(C(=O)CSc1nc(N)cc(=O)[nH]1)C1CCS(=O)(=O)C1 (configuration not stated)	-2.15% (inactive)	
COc1ccc(-n2c(=O)c3c(c4cc(OC)ccc4n3C)n(Cc3cccc(C)c3)c2=O)cc1	-0.917% (inactive)	
CC(C(=O)NC1CCCCC1)N1C(=O)c2cccc3cccc1c23 (configuration not stated)	-0.249% (inactive)	
COc1ccccc1C(=O)Nc1c(C(=O)Nc2ccc(C)cc2)oc2ccccc12	-0.534% (inactive)	
CCOC(=O)c1cccc(NC(=O)C(Cc2ccccc2)NS(=O)(=O)c2cccc3nsnc23)c1 (configuration not stated)	6.66% (inactive)	
Cc1cccc(COc2ccccc2/C=N/Nc2ccc([N+](=O)[O-])cc2)c1	-1.93% (inactive)	
COc1cccc(N(CC(=O)NC2CCCC2)C(=O)Cn2nnc(-c3ccc(C)o3)n2)c1	6.13% (inactive)	
CCC(C)N(C(=O)CSc1nnnn1-c1ccccc1OC)C1CCS(=O)(=O)C1 (configuration not stated)	0.645% (inactive)	
COc1ccc(-n2nnnc2-c2nc3ccccc3s2)cc1		0.601 µM (active)
O=[N+]([O-])c1ccc(C=Nc2ccc(Cl)cc2Cl)s1		2.13 µM (active)
CCCCc1ccc(NC(=O)CN2C(=O)NC(Cc3ccccc3)C2=O)cc1 (configuration not stated)	1.04% (inactive)	
N/C(=N\OC(=O)/C=C/c1ccccc1)c1ccc(Br)cc1	-17% (inactive)	
CNc1nc(Nc2ccc(C)c(Cl)c2)nc(N)c1[N+](=O)[O-]		4.78 µM (active)
O=C(OCC(=O)c1c[nH]c2ccccc12)c1cccc(O)c1		9.53 µM (active)

SMILES	activity change, negative = inhibition	Potency
CCCn1c(NCc2ccccc2F)nc2ccccc21	-15.2% (inactive)	
CN(C)c1cccc(C(=O)Nc2nc3ccc(S(=O)(=O)NC(C)(C)C)cc3s2)c1	-12.4% (inactive)	
COC(=O)c1ccc(CSc2nc3ccccc3c(=O)n2-c2cccc(OC)c2)o1	1.87% (inactive)	
CC(OC(=O)c1cc2ccccc2o1)C(=O)Nc1ccc(N2CCOCC2)cc1 (configuration not stated)	2.46% (inactive)	
CC1(C)CC(=O)C=C(c2cccc3c2Oc2ccccc2S3)C1	-3.41% (inactive)	
COC(C[C@H](O)CC(=O)COCc1ccccc1)OC	-2.58% (inactive)	
COc1ccc(CCNC(=O)c2nn(C)c3c2CSc2ccccc2-3)cc1OC	-17.3% (inactive)	
O=C(CC1SC(=Nc2ccccc2)N(Cc2ccccn2)C1=O)Nc1cccc(Cl)c1 (configuration not stated)	-19.3% (inactive)	
O=C(Nc1ccc(Cl)cc1)c1ccsn1		12 µM (active)
Cc1cc(C)cc(OCC(=O)NNC(=O)CCN2C(=O)c3ccccc3C2=O)c1	1.62% (inactive)	
CC(=O)c1ccc(NC(=O)c2nc3nc(C)cc(C(F)F)n3n2)cc1	-6.41% (inactive)	
CCOc1ccc2nc(/N=C/c3nc(-c4ccccc4)oc3O)sc2c1	2.17% (inactive)	
CC(=O)Oc1ccc2c(c1)C(=O)c1ccccc1C2=O		8.49 µM (active)
CCCn1c(CCNc2nc(-c3ccc(OC)cc3)cs2)nc2ccccc21	1.09% (inactive)	
Cc1ccc(-c2nn3c(=O)cc(CN4CCN(C(=O)Nc5cccc(C(F)(F)F)c5)CC4)nc3s2)cc1	1.5% (inactive)	
Cc1ccc(S(=O)(=O)Oc2ccc(/C=N/NC(=O)c3ccncc3)cc2)cc1	-2.83% (inactive)	
O=C(CSc1nc2ccccc2[nH]1)c1cccs1		6.75 µM (active)
O=S(=O)(NC1CC1)c1ccc(F)c(F)c1	-2.04% (inactive)	
Cc1ccc(-n2ncc(C(=O)N(C)Cc3ccccc3)c2-n2cccc2)cc1	-10.4% (inactive)	
COC(=O)[C@H](Cc1ccccc1)NC(=O)Nc1ccc(OC)cc1	-2.85% (inactive)	
CCOc1ccc(CNCc2c(C(=O)O)c(C)n(Cc3cccc(OC)c3)c2C)cc1OC	-5.96% (inactive)	
CCOc1ccc(/C=N/NC(=O)C(C)Sc2ccccn2)cc1OCC (configuration not stated)	-1.41% (inactive)	
CN1CCc2c(sc3c2c(NCc2ccco2)nc2nnnn23)C1	7.24% (inactive)	
CC(=O)OC1=C(C(C)=O)N(Cc2ccccc2)S(=O)(=O)c2ccccc21	-2.47% (inactive)	
O=C1CSC2(C(=O)N(Cc3ccccc3)c3ccccc32)N1c1cccc(F)c1 (configuration not stated)	-3.19% (inactive)	
Cc1cc(C(=O)Nc2cccc(C(F)(F)F)c2)c2c(C)nn(-c3cccc(F)c3)c2n1	-8.84% (inactive)	
